An excerpt weighted towards active compounds, which were near 2.3% of everything screened.
Chronic BCR inh: qHTS Assay to Find Inhibitors of Chronic Active B-Cell Receptor Signaling | ABC-DLBCL IkBa-CBG/CBR reporter, luminescence ratio, 4 h | Potency, µM (titrated, usually from 46.1 µM), inactives show at the highest dose activity change, negative = inhibition, actives largely listed as inhibitors | hit rate 0.05% among 340,000 | AID 493014, 2011; active means well fitted inhibition curve with a large enough effect in the signal ratio, with a control signal flat, not every such curve was filed as active; inconclusive means small, poorly fitted or top-dose-only effect, or effect the other way, or a change in a side signal; the % refers to the signal ratio;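 further: plate controls were basal doxycycline-induced cells for no effect and cells given 10 µM MG132 for full effect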
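Cell line TMD8 (human ABC DLBCL), stably expressing tet-inducible CBG68-IkBa fusion and CBR; IMDM/0.5% FBS; cpd up to 46 uM; dox induction, 4 h, 37C/5% CO2; dual luminescence; green/red ratio; MG132 control.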
FUS suppressor: qHTS for Suppressors of FUS Proteinopathy: Primary screen using FUS-linked yeast assay; S. cerevisiae FUS-expressing, growth rescue, OD600, 24 h; Potency, µM (highest dose often 76.6 µM), hits mostly activators; hit rate 0.24% among 390,000;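 further: plate controls were DMSO vehicle for no effect and reference control for full effect; nearly all actives have a fitted effect of over 55% in size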
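Yeast expressing FUS under galactose induction, OD 0.005 in 2% galactose medium; compounds in a dilution series, 24 h at 30C. Growth rescue by absorbance at 600 nm; CP55940 positive control, DMSO negative.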
TDP43 rescue: qHTS of TDP-43 Inhibitors; TDP-43 expressing yeast growth rescue, BacTiter-Glo, 24 h; hit rate 1.8% among 410,000; Potency, µM (doses to about 46.1 µM), for the others: at the top dose growth rescue (activation), actives largely listed as activators; AID 652104, 2013; further: % of control where 0% means no effect; nearly all actives have a fitted effect of over 50% in size
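In this qHTS, compounds that restore growth of yeast expressing TDP-43 appear as activators. Cells (OD600=0.02, galactose medium, raffinose-pregrown) are incubated with compound 24 hr at 30 deg C and growth is quantified by BacTiter-Glo.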
Abeta rescue: qHTS for compounds that reverse cellular toxicity of Amyloid beta (A-beta) peptide in yeast: Primary Screen; yeast expressing A-beta42, growth rescue, OD600, 48 h; response scale: 0% DMSO, 100% iron-clioquinol control; Potency, µM (titrated, usually from 46.1 µM), actives largely listed as activators; hit rate 0.063% among 410,000; further: nearly all actives have a fitted effect of over 55% in size
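Growth rescue measured by 600 nm absorbance after 48 h yeast culture at 30 C with compound. Values normalized between DMSO and an equimolar ferric chloride plus clioquinol control.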
aSyn yeast inh: qHTS of alpha-syn Inhibitors; Potency, µM (top dose mostly 46.1 µM), for the others: top-dose growth rescue (activation), most hits filed as activators; hit rate 0.14% among 370,000; Yeast expressing alpha-synuclein, growth rescue, BacTiter-Glo, 24 h; further: % of control where 0% means no effect; nearly all actives have a fitted effect of over 65% in size
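Galactose-induced alpha-syn yeast (OD600=0.02, raffinose-pregrown) + pinned cpd, 24 hr, 30 deg C; growth by BacTiter-Glo luminescence. Growth restoration scores as activation.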
uPA surface inh: qHTS for Inhibitors of Cell Surface uPA Generation; cell surface uPA generation assay, qHTS; AID 540303, 2011; Potency, µM (highest dose often 38.3 µM), for inactives: top-dose activity change, negative = inhibition, actives largely listed as inhibitors; hit rate 0.31% among 330,000; active means well fitted inhibition curve with a large enough effect; inconclusive means small, poorly fitted or top-dose-only effect; inactive means no such curve, though single readings can be large or run the other way; tested in mouse RAW 264.7 cells; further: on the % scale 0 is the no-effect control and ±100 the full control effect; nearly all actives have a fitted effect of over 55% in size
* = called active by the depositor; i = inactive; ? = inconclusive; . = no result given; [ ] = remark or other dose. Unless noted, the call rests on the fitted dose curve; in most records, active means well fitted curve in the direction sought with a large enough effect; inconclusive means small, poorly fitted or top-dose-only effect, or another doubt; inactive means no such curve, though single readings can be large; an effect the other way counts as inactive or inconclusive. Potency means the concentration at half of the fitted maximal effect.

SMILES | Chronic BCR inh | FUS suppressor | TDP43 rescue | Abeta rescue | aSyn yeast inh | uPA surface inh
CC(=O)Nc1c(C(=O)N2CCOCC2)sc2nc3c(cc12)COC(C)(C)C3 | 3.7% | i | -18.8% | i | -2.7% | -2.9%
O=C1c2ccccc2-c2n[nH]c(=O)c3ccc(N4CCCCC4)c1c23 | ? | i | -24.1% | i | -6.8% | -15.5%
CCc1ccc(-c2nc3ccc(Br)cc3c(C(=O)O)c2C)s1 | 6.0% | i | 35.5µM* | i | -36.0% | 7.1%
Fc1cc(Cl)cc2ccc(-c3ccccc3)nc12 | . | i | ? | i | -13.4% | .
Cc1ccccc1N(C)S(=O)(=O)c1nnc(NC(=O)C(C)C)s1 | . | i | 18.9% | i | . | .
O=C(c1cccc(Cl)c1)N1CCC(c2nc3ccccc3o2)CC1 | . | i | 12.6µM* | i | . | .
Cc1ccccc1Cn1c(C)c(C(=O)N(C)Cc2ccc(F)cc2)sc1=O | . | i | 11.9% | i | 14.8% | .
COc1ccc(CC(=O)NNc2ncnc3c2cnn3C)cc1OC | -2.0% | . | 10.8% | i | -2.0% | 0.6%
O=C1[C@@H]2CSC(c3ccc(Cl)cc3)N2C(=O)N1c1ccccc1 (stereo partly specified) | . | i | 35.5µM* | i | . | .
Nc1nc2c(s1)CCc1c-2cnn1-c1ccccc1 | ? | i | 0.0% | i | 11.2µM* | 18.2%
Cc1cc2occ(CC(=O)N(C)CC(=O)Nc3ccccc3C(F)(F)F)c2cc1C | ? | i | 20µM* | i | 1.5% | 4.4%
C=CCn1c(COc2ccccc2-c2ccccc2)nnc1SCC(=O)NC(=O)NCc1ccco1 | -14.8% | ? | -15.3% | i | 0.0% | .
CCNc1nc(Cl)nc(NC2CCCCC2)n1 | -1.3% | i | 12.6µM* | i | -7.9% | -8.5%
CN(Cc1ccccc1)S(=O)(=O)c1ccc(OCC(=O)N2CCOCC2)cc1 | 3.4% | i | 6.5% | i | 4.6% | 9.0%
c1ccc(Oc2ncnc3sccc23)cc1 | ? | i | 11.2µM* | i | -0.6% | -4.7%
Cn1ncc2c(Nc3ccc(Cl)c(Cl)c3)ncnc21 | ? | i | 7.08µM* | i | -14.9% | -16.9%
CCOc1ccc(N2C(=O)/C(=C\c3ccccc3OC)S(=O)(=O)C2c2cccc([N+](=O)[O-])c2)cc1 (stereo unspecified) | 3.8% | i | 11.2µM* | i | -52.3% | 23.6%
COc1cccc(N2CCN(c3cnc4ccccc4n3)CC2)c1 | -17.6% | i | 35.5µM* | i | 5.9% | 2.2%
Cc1ccc(S(=O)(=O)NC(=O)C2(C)CCN2C(=O)Cc2ccc(-c3ccccc3)cc2)cc1 (stereo unspecified) | . | 28.2µM* | 30.0% | i | -16.9% | .
Cc1cc(C)nc(NS(=O)(=O)c2ccc(NC(=O)COc3ccc(C(C)(C)C)cc3)cc2)n1 | . | 28.2µM* | 0.0% | i | . | .
CC(Oc1ccccc1)C(=O)Nc1ccc(C(=O)OCc2cc(=O)n3ccsc3n2)cc1 (stereo unspecified) | . | ? | 20µM* | i | . | .
O=C(CC(CC(=O)c1ccccc1)c1ccccc1)c1ccccc1 | 5.7% | i | 10.3% | i | 0.5% | -3.2%
CCOc1ccccc1NC(=O)CSc1nccn1-c1cccc(C)c1 | . | i | 17.8µM* | i | 13.6% | .
O=C(O)c1ccc(N/N=C/c2cc3cc4c(cc3nc2Cl)OCCO4)cc1 | ? | i | -12.5% | i | -6.8% | 0.891µM*
O=c1c2ccccc2oc2cc(C#CC3(O)CCCCC3)ccc12 | . | ? | 25.7% | i | 14.8% | 4.47µM*
SMILES | Chronic BCR inh | FUS suppressor | TDP43 rescue | Abeta rescue | aSyn yeast inh | uPA surface inh
COc1cc(N/N=C/c2ccc(N(C)C)cc2)ncn1 | ? | i | 13.4% | i | 3.2% | 3.55µM*
CCOc1ccc(-n2c(SCC(=O)Nc3ccc(S(=O)(=O)Nc4cc(C)nc(C)n4)cc3)nnc2-c2ccncc2)cc1 | . | i | . | . | . | .
O=c1[nH][nH]c2c1[C@@H](c1ccc(F)cc1)O[C@H](CCc1ccccc1)C2 | . | ? | 13.6% | i | -13.2% | .
CCC(c1nnnn1-c1ccc2c(c1)OCCO2)N1CCN(c2ncccc2C(F)(F)F)CC1 (stereo unspecified) | . | ? | 12.6µM* | i | ? | .
O=C(CCN1C(=O)/C(=C/c2ccc(F)cc2)SC1=S)NC1C=CS(=O)(=O)C1 (stereo unspecified) | ? | i | 14.9% | i | 0.4% | 5.1%
COc1ccc(NCC(O)COc2ccc(C(C)(C)C)cc2)cc1 (stereo unspecified) | 0.1% | i | 15.8µM* | ? | 24.2% | -1.9%
Cc1nc(C)c(-c2ccc(SCc3ccccc3C)nn2)s1 | 11.8% | i | 15.8µM* | i | 1.3% | 13.6%
COC(=O)C1CCN(C(=O)c2cc(-c3ccc(Cl)s3)nc3ccccc23)CC1 | ? | ? | 35.5µM* | i | ? | 1.78µM*
CCOC(=O)C1=C(C)NC(C)=C(C(=O)OCC)C1c1cccc([N+](=O)[O-])c1 | . | i | 25.1µM* | i | 13.0% | .
O=C(C#Cc1ccccc1)c1ccccc1 | . | i | ? | i | -5.9% | .
CCOc1ccc2nc(N3C(=O)/C(=C/c4ccccc4)NC3=S)sc2c1 | ? | . | -44.0% | i | -1.4% | -4.8%
Cc1cc(Nc2ccccc2)n(-c2ccccc2)n1 | ? | i | 28.6% | i[9.22 µM] | -1.8% | 5.0%
COc1ccc(C2=NNC(=Nc3cc(S(=O)(=O)N(C)C)ccc3C)SC2)c(OC)c1 | -0.1% | i | 10.6% | i | -2.1% | ?
O=C(Nc1ccc(F)c(F)c1)c1cc(S(=O)(=O)NC2CCCCCC2)ccc1F | 20.4% | i | ? | i | . | .
COc1ccc(CN2C(=O)c3ccccc3C2=O)cc1C(=O)Nc1ccccc1N1CCOCC1 | 0.6% | i | 17.8µM* | i | ? | -2.6%
CCOc1ccccc1N1CCN(C(=O)/C=C/c2cccc([N+](=O)[O-])c2)CC1 | -11.0% | i | 14.1µM* | i | 13.1% | 3.1%
O=C(Nc1cccc(C(F)(F)F)c1)c1csc(-c2ccncc2)n1 | 6.4% | i | -7.7% | i | -4.0% | 0.7%
Cc1cc(C)cc(Cn2c(C)c(C(=O)N(C)Cc3ccc(F)cc3)sc2=O)c1 | . | i | 31.6µM* | i | 10.5% | .

Screening results as filed in PubChem.
